The text below walks through data of PubChem BioAssay (NCATS).

Where “and” joins values, the source holds several entries; their conditions need not be identical. Identical values can stand only once. Inconclusive results are not listed. Calls of active or inactive are those of the source. Unless noted, calls come from the whole dose curve; as a rule, active = well fitted curve in the direction sought with a large enough effect; inconclusive = small, poorly fitted or top-dose-only effect, or another doubt; inactive = no such curve, though single readings can be large; an effect the other way counts as inactive or inconclusive.

Experiment [1] can be described thus: Primary qHTS to identify inhibitors of SARS-CoV-2 cell entry (AID 1645846; calls by dose curve; note: nearly all actives have a fitted effect of over 45% in size; note: potency is the fitted concentration of half-maximal effect). As to conditions: SARS-CoV-2 pseudovirus cell entry assay, luminescence; activity change, negative = inhibition: at 57.1 µM (top of the series) unless noted. The essentials: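 Inhibition of spike-mediated entry was scored in human ACE2-transfected Expi293F cells. Particles were MLV-pseudotyped with Wuhan-Hu-1 S carrying a 19-aa C-terminal deletion; signal was luciferase after two days, scaled between spike PP and fusion-protein-free PP.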
In general terms: In qHTS, concentration-response curves come from the screen itself.

Experiment [2] can be described thus: Confirmatory qHTS for activators (rescue) of SARS-CoV-2 Cytopathic Effect (CPE) (AID 1508606; calls by dose curve; note: nearly all actives have a fitted effect of over 70% in size; note: potency is the fitted concentration of half-maximal effect). Particulars: Vero E6 SARS-CoV-2 CPE rescue, viability luminescence; series mostly up to 20 µM.
Experiment [3] is described as follows: qHTS Assay for Identification of Small Molecule Antagonists for NFkB Signaling Pathway (AID 895; active = well fitted inhibition curve with a large enough effect in the signal ratio, with a control signal flat, not every such curve was filed as active; the % refers to the signal ratio; note: potency is the fitted concentration of half-maximal effect). Particulars: NFkB beta-lactamase reporter cells, FRET ratio 460/530; series mostly up to 38.3 µM. A digest of the protocol:
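ME-180 NFkB-bla cells (beta-lactamase under NFkB response element), plated overnight, treated with compound then 10 pM TNF alpha (about EC50) for 5 hrs at 37 C. LiveBLAzer FRET read at 460/530 nm emission, 405 nm excitation.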

A short description of experiment [4]: qHTS Assay for Identification of Small Molecule Agonists for Thrombopoietin (TPO) Signaling Pathway (AID 917). Note: % is set by controls: 0 for no effect and ±100 for the full control effect. As to conditions: TPO signaling pathway reporter cells, agonist qHTS; series mostly up to 38.5 µM. The essentials: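 Cell-based luciferase reporter screen. Mouse Ba/F3 line stably expressing human TPO receptor; IL-3 removed overnight before plating. Co-treatment with compound and EC50 TPO (26 pM), 24 hrs at 37 C, then luminescence.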

The target in experiment [5] is Muscarinic acetylcholine receptor M1 (Rattus norvegicus) (UniProt P08482). Put plainly: qHTS Assay for Antagonists of Acetylcholine Muscarinic M1 Receptor: Kinetic Measurement of Intracellular Calcium Response (AID 943).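 For activity change, negative = inhibition: Fluo-4 calcium signal as peak divided by basal fluorescence over 4 min.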 Note: nearly all actives have a fitted effect of over 75% in size. Note: potency is the fitted concentration of half-maximal effect. Particulars: M1-expressing cells, kinetic intracellular calcium fluorescence; series mostly up to 35.3 µM. The essentials: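 Quantitative HTS in CHO-M1 (rat receptor) cells: 10 min compound exposure ahead of 100 nM carbachol, Fluo-4 fluorescence followed 4 min, value expressed as peak-to-basal ratio.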

In experiment [6] the target is Pyruvate kinase PKM (Homo sapiens) (UniProt P14618). Put plainly: qHTS Assay for Activators of Human Muscle Pyruvate Kinase (AID 954; active = well fitted curve in the direction sought with a large enough effect, not every such curve was filed as active;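 note: 0% = uninhibited enzyme and -100% = no enzyme or full thiadiazolimine inhibition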). Particulars: purified human muscle pyruvate kinase, luciferase-coupled luminescence, 1 h; series mostly up to 57.5 µM. The essentials: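 Screening used highly purified human pyruvate kinase M2 under submaximal activity, with PEP at its Km and ADP below Km. After an hour at room temperature, ATP was read by luciferase luminescence.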

The target of experiment [7] is RecQ-like DNA helicase BLM (Homo sapiens) (UniProt P54132). Put plainly: qHTS Validation Assay for Inhibitors of Bloom's syndrome helicase (BLM) (AID 2364).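 Note: plate controls were DMSO vehicle for no effect and enzyme-free control for full effect.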 As to conditions: BLM helicase DNA unwinding, fluorescence, in vitro; series mostly up to 57.1 µM. The essentials: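 50 nM BLM preincubated 15 min at room temperature with compound in pH 8.0 Tris buffer containing 2.5 ug/ml poly(dI-dC); started with 200 nM TAMRA/BHQ-2 forked duplex and 2 mM ATP (final). Unwinding read as TAMRA fluorescence increase, two reads 2 h apart.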

Experiment [8] deals with Cytochrome P450 2D6 (Homo sapiens) (UniProt P10635). Briefly: qHTS Assay for Inhibitors and Substrates of Cytochrome P450 2D6 (AID 891). Note: potency is the fitted concentration of half-maximal effect; nearly all actives have a fitted effect of over 60% in size. As to conditions: recombinant CYP2D6, luciferin-ME EGE luminescence; series mostly up to 57.1 µM. The essentials:
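Luminescent read-out of luciferin formed by 5 nM human CYP2D6 demethylating 30 uM Luciferin-ME EGE (Km level) over 60 min at room temperature after NADPH regeneration addition. Data normalized to full inhibition by 1.43 uM quinidine.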

For experiment [9], the target named is Rap guanine nucleotide exchange factor 3 (Homo sapiens) (UniProt O95398). Briefly: Confirmatory qHTS for antagonist of cAMP-regulated guanine nucleotide exchange factor 3 (EPAC1) (AID 1645880).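 Note: plate controls were DMSO only for no effect and full effect of the ATA control for full effect; nearly all actives have a fitted effect of over 55% in size.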 Particulars: EPAC1 Rap1B-BODIPY-GDP exchange, fluorescence; series mostly up to 115 µM. A digest of the protocol: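 Released BODIPY-GDP fluoresces less than Rap1-bound BODIPY-GDP; the signal is followed at 480/540 nm at 5-min intervals over 30 min, after 5 min at room temperature. Reactions contain 100 nM EPAC1, 250 nM RAP1B-BODIPY-GDP and 50 uM GDP; results are normalized to ATA and DMSO.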

For a further experiment, the system named is ATS95. Briefly: qHTS profiling for inhibitors of Plasmodium falciparum proliferation (AID 504749). Note: nearly all actives have a fitted effect of over 60% in size. Note: potency is the fitted concentration of half-maximal effect. Particulars: P. falciparum in erythrocytes, SYBR Green DNA, 72 h; series mostly up to 28.7 µM. A digest of the protocol:
(§1)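 SYBR Green fluorescence (ex 485 nm, em 535 nm) reports parasite DNA after 72 h compound exposure of infected red cells at 0.3% parasitemia, 2.5% hematocrit; signal normalized to 0.29 uM artemisinin and vehicle wells.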

The test system of another experiment is CP260. Described as above. As to conditions: P. falciparum in erythrocytes, SYBR Green DNA, 72 h; series mostly up to 28.7 µM. A digest of the protocol: as §1
Another experiment relates to CP262. Described as above. As to conditions: P. falciparum in erythrocytes, SYBR Green DNA, 72 h; series mostly up to 28.7 µM. A digest of the protocol: as §1
The next experiment relates to CP265. The experiment is described as above. As to conditions: P. falciparum in erythrocytes, SYBR Green DNA, 72 h; series mostly up to 12.8 µM. The essentials:
as §1

The next experiment has as its system CP297. The description is as above. Particulars: P. falciparum in erythrocytes, SYBR Green DNA, 72 h; series mostly up to 28.7 µM. The essentials:
as §1

For the next experiment, the system named is CP335. Described as above. Particulars: P. falciparum in erythrocytes, SYBR Green DNA, 72 h; series mostly up to 12.8 µM. The essentials: as §1
In the next experiment the test system is ICS. Described as above. Particulars: P. falciparum in erythrocytes, SYBR Green DNA, 72 h; series mostly up to 28.7 µM. A digest of the protocol:
as §1

The next experiment deals with W2. Described as above. Particulars: P. falciparum in erythrocytes, SYBR Green DNA, 72 h; series mostly up to 12.8 µM. The essentials: as §1
The subject of the next experiment is CP203. The description is as above. As to conditions: P. falciparum in erythrocytes, SYBR Green DNA, 72 h; series mostly up to 28.7 µM. The essentials: as §1
For the next experiment, the system named is CP268. Described as above. Particulars: P. falciparum in erythrocytes, SYBR Green DNA, 72 h; series mostly up to 28.7 µM. A digest of the protocol:
as §1

For the next experiment, the system named is CP215. The description is as above. Particulars: P. falciparum in erythrocytes, SYBR Green DNA, 72 h; series mostly up to 28.7 µM. The essentials: as §1

Sequence of Muscarinic acetylcholine receptor M1 (Rattus norvegicus) (P08482 whole entry, looked up): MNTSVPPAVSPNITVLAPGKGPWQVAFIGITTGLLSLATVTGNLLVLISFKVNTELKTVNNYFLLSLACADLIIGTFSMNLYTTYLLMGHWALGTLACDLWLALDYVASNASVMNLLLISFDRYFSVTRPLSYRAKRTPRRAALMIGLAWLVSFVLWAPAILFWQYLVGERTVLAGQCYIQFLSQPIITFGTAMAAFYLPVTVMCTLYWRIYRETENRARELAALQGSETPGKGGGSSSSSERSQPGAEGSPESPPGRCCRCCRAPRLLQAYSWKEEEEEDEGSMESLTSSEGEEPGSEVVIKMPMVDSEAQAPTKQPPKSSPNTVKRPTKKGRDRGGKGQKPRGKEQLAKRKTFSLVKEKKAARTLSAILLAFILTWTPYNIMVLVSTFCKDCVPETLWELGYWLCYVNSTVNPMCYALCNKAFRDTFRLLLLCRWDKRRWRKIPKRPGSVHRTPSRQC
Sequence of RecQ-like DNA helicase BLM (Homo sapiens) (P54132 whole entry, looked up): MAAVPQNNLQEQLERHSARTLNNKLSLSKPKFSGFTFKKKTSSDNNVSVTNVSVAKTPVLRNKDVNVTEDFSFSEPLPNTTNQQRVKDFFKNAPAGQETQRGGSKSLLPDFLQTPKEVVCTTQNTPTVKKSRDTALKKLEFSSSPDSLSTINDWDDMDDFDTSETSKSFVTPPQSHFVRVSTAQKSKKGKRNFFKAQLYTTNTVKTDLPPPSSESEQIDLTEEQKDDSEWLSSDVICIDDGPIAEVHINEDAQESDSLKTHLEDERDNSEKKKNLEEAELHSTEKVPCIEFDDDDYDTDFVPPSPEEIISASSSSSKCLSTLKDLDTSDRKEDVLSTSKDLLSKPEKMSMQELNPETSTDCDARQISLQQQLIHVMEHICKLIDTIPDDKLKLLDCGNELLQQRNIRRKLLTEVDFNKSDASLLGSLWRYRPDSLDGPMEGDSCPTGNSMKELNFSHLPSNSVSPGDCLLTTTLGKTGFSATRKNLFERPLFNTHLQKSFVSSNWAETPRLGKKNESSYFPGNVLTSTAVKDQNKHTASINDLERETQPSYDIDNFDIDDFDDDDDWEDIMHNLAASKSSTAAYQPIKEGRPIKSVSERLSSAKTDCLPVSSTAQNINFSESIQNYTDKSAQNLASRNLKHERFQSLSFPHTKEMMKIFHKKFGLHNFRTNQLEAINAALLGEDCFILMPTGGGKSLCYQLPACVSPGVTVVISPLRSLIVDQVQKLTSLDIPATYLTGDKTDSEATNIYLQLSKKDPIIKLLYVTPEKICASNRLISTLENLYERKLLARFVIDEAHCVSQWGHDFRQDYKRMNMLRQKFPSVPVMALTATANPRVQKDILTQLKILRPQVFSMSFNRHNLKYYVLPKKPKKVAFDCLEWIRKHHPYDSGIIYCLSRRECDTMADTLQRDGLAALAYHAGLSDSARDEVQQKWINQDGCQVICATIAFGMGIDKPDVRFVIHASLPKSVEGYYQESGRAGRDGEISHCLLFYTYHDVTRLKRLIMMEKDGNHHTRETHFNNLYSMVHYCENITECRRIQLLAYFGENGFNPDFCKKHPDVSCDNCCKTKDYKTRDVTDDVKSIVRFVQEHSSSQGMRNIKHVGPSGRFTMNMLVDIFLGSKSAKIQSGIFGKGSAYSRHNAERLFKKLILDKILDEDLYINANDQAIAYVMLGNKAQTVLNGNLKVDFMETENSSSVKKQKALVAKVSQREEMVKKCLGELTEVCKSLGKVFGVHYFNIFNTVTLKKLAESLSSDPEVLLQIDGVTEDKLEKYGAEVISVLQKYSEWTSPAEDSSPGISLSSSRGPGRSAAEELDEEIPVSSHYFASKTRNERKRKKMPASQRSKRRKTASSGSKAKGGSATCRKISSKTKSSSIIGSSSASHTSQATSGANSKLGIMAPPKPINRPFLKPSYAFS
Sequence of Cytochrome P450 2D6 (Homo sapiens) (P10635 whole entry, looked up): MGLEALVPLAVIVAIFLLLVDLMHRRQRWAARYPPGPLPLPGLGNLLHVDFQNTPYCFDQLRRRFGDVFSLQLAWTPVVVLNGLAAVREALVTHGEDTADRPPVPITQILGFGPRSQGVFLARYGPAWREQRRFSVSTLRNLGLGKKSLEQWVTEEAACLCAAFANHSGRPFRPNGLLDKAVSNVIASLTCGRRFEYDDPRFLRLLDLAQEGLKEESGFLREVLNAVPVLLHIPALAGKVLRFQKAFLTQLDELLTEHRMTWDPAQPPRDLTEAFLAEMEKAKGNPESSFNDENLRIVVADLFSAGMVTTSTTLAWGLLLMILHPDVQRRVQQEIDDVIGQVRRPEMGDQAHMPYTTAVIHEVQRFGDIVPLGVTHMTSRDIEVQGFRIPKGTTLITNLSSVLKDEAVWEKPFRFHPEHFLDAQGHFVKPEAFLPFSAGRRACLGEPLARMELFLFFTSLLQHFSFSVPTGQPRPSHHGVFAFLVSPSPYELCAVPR
Sequence of Rap guanine nucleotide exchange factor 3 (Homo sapiens) (O95398 whole entry, looked up): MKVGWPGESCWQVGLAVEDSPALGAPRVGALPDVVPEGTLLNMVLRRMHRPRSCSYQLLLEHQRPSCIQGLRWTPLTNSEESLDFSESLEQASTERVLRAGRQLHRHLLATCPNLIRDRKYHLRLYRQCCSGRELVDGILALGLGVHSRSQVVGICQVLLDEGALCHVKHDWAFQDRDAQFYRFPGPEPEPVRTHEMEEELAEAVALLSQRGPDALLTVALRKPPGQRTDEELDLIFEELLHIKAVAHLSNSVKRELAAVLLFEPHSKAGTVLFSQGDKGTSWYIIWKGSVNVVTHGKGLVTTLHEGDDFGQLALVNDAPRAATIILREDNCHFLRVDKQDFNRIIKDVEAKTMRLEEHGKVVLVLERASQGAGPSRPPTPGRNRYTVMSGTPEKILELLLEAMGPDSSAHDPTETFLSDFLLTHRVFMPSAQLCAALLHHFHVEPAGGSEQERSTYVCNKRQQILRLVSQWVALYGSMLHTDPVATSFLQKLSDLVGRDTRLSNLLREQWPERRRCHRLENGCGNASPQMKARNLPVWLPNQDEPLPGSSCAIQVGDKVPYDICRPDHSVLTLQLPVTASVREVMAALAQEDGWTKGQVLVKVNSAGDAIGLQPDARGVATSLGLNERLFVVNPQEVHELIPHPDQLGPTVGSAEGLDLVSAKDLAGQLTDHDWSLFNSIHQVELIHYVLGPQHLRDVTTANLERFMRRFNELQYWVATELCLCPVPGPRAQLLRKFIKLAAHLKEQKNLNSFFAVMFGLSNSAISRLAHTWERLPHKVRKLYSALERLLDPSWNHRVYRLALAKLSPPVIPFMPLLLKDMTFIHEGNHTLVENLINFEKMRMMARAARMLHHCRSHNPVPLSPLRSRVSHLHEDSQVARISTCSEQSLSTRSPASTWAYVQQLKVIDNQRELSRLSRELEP
Sequence of Pyruvate kinase PKM (Homo sapiens) (P14618 whole entry, looked up): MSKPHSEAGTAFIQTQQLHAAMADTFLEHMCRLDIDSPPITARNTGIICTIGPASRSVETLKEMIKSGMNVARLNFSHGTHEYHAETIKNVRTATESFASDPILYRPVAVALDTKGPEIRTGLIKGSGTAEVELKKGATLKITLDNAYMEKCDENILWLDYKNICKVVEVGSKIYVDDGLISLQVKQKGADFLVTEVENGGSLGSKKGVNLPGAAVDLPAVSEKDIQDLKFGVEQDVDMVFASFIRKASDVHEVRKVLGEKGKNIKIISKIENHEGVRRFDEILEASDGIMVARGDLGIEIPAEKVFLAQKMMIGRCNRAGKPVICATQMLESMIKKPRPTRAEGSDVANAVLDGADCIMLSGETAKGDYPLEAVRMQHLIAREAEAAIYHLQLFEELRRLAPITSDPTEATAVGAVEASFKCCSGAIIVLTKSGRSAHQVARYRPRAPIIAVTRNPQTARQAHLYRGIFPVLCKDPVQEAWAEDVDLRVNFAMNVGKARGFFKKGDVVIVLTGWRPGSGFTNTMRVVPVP

Regarding `Nc1nc(OC(c2ccc(-c3cccc(F)c3)cc2)C(F)(F)F)cc(-c2ccc(C[C@H](N)C(=O)O)cc2)n1` (stereo not given in full), in experiment [1], the Potency result is “inactive”.

Regarding `CC[C@H](NC(=O)[C@H](CS(=O)(=O)CC1CC1)N[C@@H](c1ccc(F)cc1)C(F)(F)F)C(=O)C(=O)NC1CC1`, in experiment [2], the Potency was 0.112 µM (active).

As to `Cc1cc2cc(Oc3ccnc(Nc4cccc(CS(=O)(=O)NCCN(C)C)c4)n3)ccc2[nH]1`, the Potency result in [2] was “inactive”. In experiment [1], the Potency is 35.5 µM (active).

With `CCCCNc1ncc2c(-c3ccc(CN4CCN(C)CC4)cc3)cn(C3CCC(O)CC3)c2n1` (stereo not given), in experiment [2], the Potency entry was “inactive”. Also, the Potency in [1] was 14.1 µM (active).

Turning to `N#C/C(=C\c1ccc(O)c(O)c1)C(N)=S`, in [3], the Potency is 5.62 µM (active). For the same compound, the outcome in experiment [4] and in [6] was inactive. Further, in experiment [5], the Potency result was “inactive”.

With `C=CCN1CCc2cccc3c2C1Cc1ccc(O)c(O)c1-3` (stereo not given), the outcome in experiment [7] was inactive.

As to `CCc1c(C(=O)OC)ncc2[nH]c3cc(OC)c(OC)cc3c12`, the Potency in [3] was 5.62 µM (active). Further, the outcome in [4] and in [6] was inactive.

For the compound `Clc1ccccc1-c1cncnc1NCCc1cnc[nH]1`, in [8], the Potency was 3.98 µM (active).

On to `CC(C)CN1CCC2(CC1)CCN(S(C)(=O)=O)CC2`, for which, in experiment [8], the Potency is 0.794 µM (active).

With `CCCN1CCc2cc(O)cc3c2C1Cc1ccc(O)c(O)c1-3` (stereo not given), the compound was classed as inactive in [7].

For the compound `O=C(O)C1=CCCN(CCOC(c2ccc(C(F)(F)F)cc2)c2ccc(C(F)(F)F)cc2)C1`, in experiment [1], the activity change, negative = inhibition was -6.97%.

As to `CCCN1CCc2cccc3c2C1Cc1ccc(O)c(O)c1-3` (stereo not given), the compound was classed as inactive in [7].

For `CC(=O)OC1CC2C(C)(C)C(=O)C=C[C@]2(C)C2CC[C@]3(C)C(=CC(=O)OC3c3ccoc3)[C@]12C` (stereo not given in full), in [9], the Potency entry is “inactive”.

In the case of `O=C(OC1CCN(CCCl)CC1)C(c1ccccc1)c1ccccc1`, the figures for the Potency in [3] and in [5] were 2.51 µM (active) and 0.112 µM (active), respectively. Also, the outcome in [6] was inactive. Also, the Potency result in [9] is “inactive”.

As to `C[C@]12CC[C@H](O)CC1=CCC1C2CC[C@]2(C)C(=O)CC[C@@H]12` (stereo not given in full), the result in [7] was inactive. Besides, the Potency entry in the experiment with ATS95, in the experiment on CP260, with CP262, in the experiment on CP265, in the experiment with CP335 and in the experiment on ICS was “inactive” each time. In addition, in the experiment on W2, the Potency result is “inactive”. In addition, the Potency in the experiment on CP297 was 19 µM (active).

`CC1=NCCc2c1[nH]c1cc(O)ccc21`: the Potency entry in experiment [9] was “inactive”.

Consider `O=C1c2ccccc2-c2cccc3cccc1c23`, for which, in experiment [9], the Potency result was “inactive”.

Consider `C[N+]1([O-])[C@@H]2CC(OC(=O)[C@@H](CO)c3ccccc3)C[C@@H]1[C@H]1O[C@H]12` (stereo not given in full), for which the Potency result in the experiment on ATS95, in the experiment on CP203, in the experiment on CP260, in the experiment on CP262, in the experiment with CP265 and in the experiment on CP268 was “inactive” in each case. Besides, the Potency result in the experiment on CP297, in the experiment on CP335, in the experiment on ICS and in the experiment on W2 was “inactive” throughout.

`CCNC[C@H](O)c1cccc(O)c1`: the Potency result in the experiment on ATS95, with CP215, with CP260, in the experiment with CP262, in the experiment on CP265 and with CP268 was “inactive” each time. Further, the Potency result in the experiment on CP335, with ICS and in the experiment with W2 was “inactive” each time.

Take `ClC1=C(Cl)C2(Cl)C3C4CC(C5OC45)C3C1(Cl)C2(Cl)Cl` (stereo not given): the Potency result in the experiment with CP203 and with CP215 was “inactive” in each case.

Consider `C[C@@]12CC[C@H]3[C@@H](CC[C@@H]4C[C@H]5S[C@H]5C[C@]43C)[C@H]1CC[C@H]2O`, for which the Potency result in the experiment with ATS95, in the experiment with CP203, in the experiment with CP215, in the experiment on CP260, in the experiment with CP262 and with CP265 was “inactive” throughout. Also, the Potency result in the experiment with CP268, in the experiment on CP297 and with CP335 was “inactive” throughout.

As to `CS(=N)(=O)CC[C@@H](N)C(=O)O` (stereo not given in full), the compound was classed as inactive in experiment [4] and in experiment [6]. Besides, the Potency entry in [5] is “inactive”.

On to `C=C[C@H]1CN2CC[C@@H]1C[C@H]2[C@@H](O)c1ccnc2ccccc12`, for which the Potency in experiment [8] is 3.16 µM (active) and 501 nM (active).

Turning to `C[C@H](N)[C@@H](O)c1ccccc1`, the Potency entry with ATS95, in the experiment with CP203, in the experiment on CP215, in the experiment with CP260, in the experiment on CP262 and in the experiment on CP265 was “inactive” in each case. Further, the Potency entry with CP268, with CP297, with CP335, in the experiment on ICS and in the experiment on W2 was “inactive” in each case.
